SARS PLpro yeast: qHTS of Yeast-based Assay for SARS-CoV PLP; Potency, µM (titrated, usually from 32.9 µM), inactives show at the highest dose activity, positive = growth rescue, usual class: activators; 330,000 compounds, 0.19% hits; S. cerevisiae expressing SARS-CoV PLpro, growth rescue; AID 485353, 2010; calls by dose curve; also: potency is read from the fitted curve at half-maximal effect; 0% is about no effect; nearly all actives have a fitted effect of over 55% in size
Pf growth 96h: Primary qHTS for delayed death inhibitors of the malarial parasite plastid, 96 hour incubation; P. falciparum luciferase reporter growth, 96 h; Potency, µM (highest dose often 28.7 µM), inactives show at the highest dose activity change, negative = inhibition, most hits filed as inhibitors; 320,000 compounds, 6.9% hits; also: potency is read from the fitted curve at half-maximal effect; % is scaled to controls: 0 for no effect and ±100 for the full control effect
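Erythrocytes infected with luciferase-expressing P. falciparum were dispensed at 2% hematocrit and 0.05% parasitemia (final), then incubated with compounds 96 hours at 37 C in 5% CO2. Luminescence after detection reagent addition reported growth.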
HCV inh: qHTS Assay for Inhibitors of Hepatitis C Virus (HCV) | Huh7.5.1 HCVcc-Cre infection, luciferase reporter, 44 h | Potency, µM (series often up to 41.8 µM), without a hit: at the top dose activity change, negative = inhibition, hits mostly inhibitors | 340,000 compounds, 3.4% hits | AID 651820, 2012; also: potency is read from the fitted curve at half-maximal effect; % is scaled to controls: 0 for no effect and ±100 for the full control effect
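Seed cells (1,000/well) for 4 h; treat with compound and infect with HCVcc-Cre, moi about 0.5. Incubate 44 h, then detect luciferase activity.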
Sm TGR block: qHTS Assay for the Inhibitors of Schistosoma Mansoni Peroxiredoxins. purified TGR, DTNB reduction, TNB absorbance 405 nm. Potency, µM (doses to about 114 µM), inactives show at the highest dose activity change, negative = inhibition, usual class: inhibitors. 360,000 compounds, 3% hits; also: potency is read from the fitted curve at half-maximal effect; % is scaled to controls: 0 for no effect and ±100 for the full control effect; nearly all actives have a fitted effect of over 60% in size
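First, TGR (20 nM dispensed) and NADPH were mixed with compound. Second, a 15 min room-temperature incubation followed. Third, further NADPH and then DTNB were added to start the reaction. Finally, TNB absorbance was monitored kinetically.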
Pf growth 48h: Primary qHTS for delayed death inhibitors of the malarial parasite plastid, 48 hour incubation; P. falciparum luciferase growth in erythrocytes, 48 h; Potency, µM (top dose mostly 28.7 µM), for inactives: top-dose activity change, negative = inhibition, actives largely listed as inhibitors; 310,000 compounds, 5.9% hits; AID 504832, 2011; also: potency is read from the fitted curve at half-maximal effect; % is scaled to controls: 0 for no effect and ±100 for the full control effect
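Parasite viability was followed by luminescence of a genomically integrated firefly luciferase. Cultures held 0.1% parasitemia at 2% hematocrit (final), incubated under 5% CO2 at 37 C.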
HCMV inh: qHTS Assay for inhibitors of the human cytomegalovirus (HCMV); HFF cells, HCMV-luciferase reporter, 72 h; stronger effect = lower value; AID 1259415, 2018; activity change, negative = inhibition, % at 57.5 µM; 410,000 compounds, 4.5% hits; in the data active = activity change below about -60%; inconclusive = no clear call, values can overlap the other calls; inactive = above about -39%; also: % is scaled to controls: 0 for no effect and ±100 for the full control effect
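Luciferase read-out from HCMV-luciferase-infected HFFs (MOI 1 PFU/cell) 72 h post infection at 37C; compounds added after 16 h cell attachment; activity normalized between buffer-only basal and Salinomycin (10uM) inhibitor controls.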
An asterisk follows results filed as active; u = inconclusive; x = not tested or not shown; [ ] = dose if it differs, or a comment. Most compounds without a hit are left out; they make up all but 15% or so of the library. Unless noted, calls follow the shape of the dose curve; as a rule, active = well fitted curve in the direction sought with a large enough effect; inconclusive = small, poorly fitted or top-dose-only effect, or another doubt; inactive = no such curve, though single readings can be large; an effect the other way counts as inactive or inconclusive.

SMILES	SARS PLpro yeast	Pf growth 96h	HCV inh	Sm TGR block	Pf growth 48h	HCMV inh
COc1ccc(C2CC(c3ccc(Br)cc3)=NN2C(=O)CCC(=O)O)cc1OC (configuration not stated)	6.1%	96.5%	10.6%	-20.4%	-22.8%	-7.6
CC(=O)c1ccc(NC(=O)C(C)Sc2nnc(-c3ccncc3)n2C2CC2)cc1 (configuration not stated)	-4.3%	x	7.8%	x	x	-63.8*
O=C(NCC1CCCO1)c1cc(-c2ccc(F)cc2)no1 (configuration not stated)	1.8%	u	5.3%	-4.9%	92.0%	59.1
C[C@@H]1CN([C@@H](C)CO)S(=O)(=O)c2ccc(Br)cc2O[C@H]1CN(C)C(=O)Nc1ccc2c(c1)OCO2	x	x	x	x	x	26.9
COC(=O)c1ccc(N2C(=O)CC(N(C)CCc3ccc(OC)c(OC)c3)C2=O)cc1 (configuration not stated)	-28.6%	9.4%	-4.7%	22.4µM*	-10.0%	11.6
Cc1ccc(CN2COc3c(Cl)cc4c(-c5ccccc5)cc(=O)oc4c3C2)cc1	x	x	x	7.1%	x	-1.2
Cc1cccc(C)c1OCC(=O)Nc1cc(Cl)ccc1-n1cncn1	x	13.1µM*	u	-2.3%	13.1µM*	-0.9
Cc1ccc(NC(=O)c2cnn(-c3ccccc3)c2C)cc1C	-23.2%	-27.8%	u	-11.1%	196.8%	-61.2*
CC(C)(C)c1ccc(-c2nc(SCCCOc3ccccc3)n3[nH]c(=O)cc3n2)cc1	x	x	x	-14.5%	x	u
COc1ccccc1N1CCN(c2nc(C)nc3c2oc2ccccc23)CC1	-41.9%	7.5%	3.55µM*	-8.8%	u	-81.6*
Cc1cc(Br)c(OCc2ccc(C(=O)N/N=C3\CC4CC=CC34)cc2)c(Br)c1 (configuration not stated)	0.0%	u	u	-9.6%	10.4µM*	-23.5
O=C(Nc1ccncc1)c1cc(F)cc(F)c1	-8.0%	2.94µM*	-8.8%	-2.3%	u	-33.4
CO[C@H]1CN(C)C(=O)c2ccc(NS(=O)(=O)c3ccccc3F)cc2OC[C@H](C)NC[C@@H]1C	x	x	x	x	x	6.8
CC(C)(C)c1cc(NCCCn2ccnc2)n2ncc(-c3ccccc3)c2n1	-3.0%	u	u	17.2%	u	-26.4
O=c1c2cc(N3CCOCC3)ccc2[nH]c(=S)n1Cc1ccco1	-3.9%	x	-24.0%	8.91µM*	8.6%	36.8
CCOc1ccccc1CNC(=O)CN1C(=O)CCCc2ccccc21	x	x	x	-1.8%	x	0.0
c1ccc(COc2cccc(-c3cc4nc(NCCCn5ccnc5)ccn4n3)c2)cc1	x	x	x	x	x	-6.4
COC(=O)c1ccsc1NC(=O)CCS(=O)(=O)c1ccccc1	-1.0%	16.3%	-0.9%	10µM*	-1.4%	11.2
CCC(=O)N1CCc2cc(S(=O)(=O)NC(CC(C)C)C(=O)Nc3cc(C)ccc3OC)ccc21 (configuration not stated)	x	x	x	0.9%	x	-6.5
COc1ccc(-c2nnn(CC(=O)N(CC(=O)NC3CCCC3)Cc3cccs3)n2)cc1OC	11.3%	x	u	-1.4%	-21.7%	-9.8
COc1ccc2c(c1)C(C)=CC(C)(C)N2S(=O)(=O)c1ccc(Br)cc1	-4.2%	-11.5%	u	6.1%	9.28µM*	-79.8*
Cc1onc(-c2ccccc2Cl)c1C(=O)NCc1ccco1	1.5%	5.7%	3.6%	44.7µM*	-7.1%	29.6
CC(C)C(NC(=O)c1ccc(Cl)cc1Cl)C(=O)N1CCN(S(=O)(=O)c2ccccc2)CC1 (configuration not stated)	-1.4%	x	-11.2%	x	x	26.7
CCCCCCOc1ccc(-c2ccc(C#N)cn2)cc1	-4.1%	u	-4.0%	12.0%	-16.5%	-26.1
COc1ccc(Cl)cc1NC(=O)NCc1cccnc1	-7.3%	88.7%	u	4.6%	10.3%	-10.0
SMILES	SARS PLpro yeast	Pf growth 96h	HCV inh	Sm TGR block	Pf growth 48h	HCMV inh
COc1ccc(S(=O)(=O)N(CCc2ccccc2)CC(=O)NCc2ccc(C)cc2)cc1	x	x	x	-4.1%	x	57.7
Cc1cccc(C)c1NC(=O)c1csc(COCCO)n1	x	x	x	x	x	16.4
COc1cccc2sc(Nc3nnc(-c4ccccc4Cl)o3)nc12	-36.2%	1.31µM*	u	-6.1%	9.28µM*	-60.2*
CCN(CC)CCN(Cc1cc2cccc(C)c2[nH]c1=O)C(=S)Nc1ccccc1	1.1%	7.5%	u	11.6%	11.7µM*	-24.5
CCCCc1ccc(CC(=O)Nc2cc(S(=O)(=O)N3CCOCC3)ccc2O)cc1	2.5%	17.3%	5.6%	-7.5%	u	0.0
Cc1ccccc1NS(=O)(=O)c1cc(C(=O)N2CCCC2)ccc1Cl	-3.0%	10.8%	x	u	-28.6%	14.1
OCCCn1c(CCNc2nc(-c3ccc(Cl)cc3)cs2)nc2cc(C(F)(F)F)ccc21	x	x	u	x	x	-62.5*
CC(=O)Nc1ccc(NC2=C/C(=N/S(=O)(=O)c3cccs3)c3ccccc3C2=O)cc1	-0.5%	103.9%	u	-34.3%	0.147µM*	-100.9*
CC(C)(C)SCCNC(=O)/C=C/c1ccccc1	-0.8%	10.4µM*	-8.9%	11.9%	u	88.5
C#CCOCCOCCOCCNc1nc(N2CCN(C(=O)CCCCCCCCCCNC(=O)Cn3cc(C[C@@H](C)O)nn3)CC2)nc(N2CCN(C(=O)CCCCCCCCCCNC(=O)[C@H](CCCCN)n3cc(C[C@@H](C)CC)nn3)CC2)n1	-0.6%	0.465µM*	u	-35.7%	0.329µM*	x
NS(=O)(=O)c1ccc(CNC(=S)Nc2cc(S(=O)(=O)N3CCOCC3)ccc2Cl)cc1	x	x	3.2%	x	x	10.2
C/C(=C\c1ccco1)C1C(C#N)=C(N)OC2=C1C(=O)CC(C)(C)C2 (configuration not stated)	1.9%	38.1%	-2.2%	35.5µM*	u	-4.2
N=c1ccn2c(n1)OC1C(O)C(CO)OC12 (configuration not stated)	2.8%	5.6%	-29.2%	-19.6%	24.8%	-99.7*
CNc1ncnc2c1ncn2[C@H]1CN(Cc2ccc(F)cc2)C[C@@H](CO)O1	x	x	x	x	x	43.4
Cc1cccc(C)c1NC(=O)C(c1ccccc1)N1CCC(c2ccccc2)CC1 (configuration not stated)	x	x	x	x	x	-20.0
CCOc1cc(/C=N/NC(=O)c2c(-c3ccccc3)noc2C)ccc1O	3.1%	u	-4.2%	6.1%	-6.3%	10.1
COc1ccc(OC)c(NC(=O)CN2C(=O)COc3ccc(S(=O)(=O)NC4CCCC4)cc32)c1	x	x	x	9.7%	x	-29.8
